In PubChem BioAssay AID2108 (National Center for Advancing Translational Sciences (NCATS), 2009):
Inconclusive results are not listed. The source made the active and inactive calls. Calls come from the whole dose curve; as a rule, active = well fitted curve in the direction sought with a large enough effect; inconclusive = small, poorly fitted or top-dose-only effect, or effect the other way, or another doubt; inactive = no such curve, though single readings can be large or run the other way.

Biological target: Alpha-galactosidase A (Homo sapiens) (UniProt P06280)
Assay: Confirmation of Inhibitors of Human alpha-Galactosidase Using Spleen Homogenate
Settings: alpha-galactosidase enzyme activity; series mostly up to 56.2 µM
Summary of the method: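 Human spleen homogenate (1 ug) with 1 mM 4-methylumbelliferyl-alpha-D-galactopyranoside in citrate-phosphate pH 5.0, 0.01% Tween-20, 37C 40 min; compounds 0.5 nM–58 uM final. Stopped at pH 10, fluorescence Ex 365/Em 440; AC50 from Hill fits.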

Alpha-galactosidase A (Homo sapiens), sequence (P06280 32-429 limits assumed): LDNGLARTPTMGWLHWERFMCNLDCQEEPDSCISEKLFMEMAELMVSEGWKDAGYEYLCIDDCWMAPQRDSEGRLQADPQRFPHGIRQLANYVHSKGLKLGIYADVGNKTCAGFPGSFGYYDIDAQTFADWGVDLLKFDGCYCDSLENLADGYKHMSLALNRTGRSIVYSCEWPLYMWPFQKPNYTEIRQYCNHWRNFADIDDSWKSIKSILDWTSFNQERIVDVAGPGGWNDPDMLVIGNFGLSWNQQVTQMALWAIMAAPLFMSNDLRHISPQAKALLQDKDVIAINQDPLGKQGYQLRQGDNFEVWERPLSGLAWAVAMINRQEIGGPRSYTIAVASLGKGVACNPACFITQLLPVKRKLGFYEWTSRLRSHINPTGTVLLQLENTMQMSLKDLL

outcome, inactive:
Cc1ccc(S(=O)(=O)N2CCOCC2)cc1
COc1cccc(S(=O)(=O)N2CCOCC2)c1
O=S(=O)(c1cccc(Br)c1)N1CCOCC1
O=C(/C=C/c1ccc(O)c(O)c1)c1ccc(O[C@@H]2O[C@H](CO)[C@@H](O)[C@H](O)[C@H]2O)c(O)c1O
O=C(Cn1c(=O)n(Cc2ccccc2)c(=O)c2sc3ccccc3c21)Nc1ccccc1
O=C(O)C[C@@H]1C(=O)O[C@@H]2C(COC(=O)c3cc(O)c(O)c(O)c3)O[C@@H](OC(=O)c3cc(O)c(O)c(O)c3)[C@@H](OC(=O)c3cc(O)c(O)c4c3[C@H]1[C@H](O)C(=O)O4)[C@H]2OC(=O)c1cc(O)c(O)c(O)c1 (stereo partly specified)
CCC(C)Nc1nc(-c2cccc(OC)c2O)nc2ccccc12 (stereo unspecified)
Oc1ccccc1C1CC(c2cccs2)=NC(c2ccc(Cl)cc2)N1 (stereo unspecified)
Cc1cccc(NC(=O)c2nc[nH]c2C(=O)N[C@@H](CCCCNC(=O)OC(C)(C)C)C(=O)OC(C)(C)C)c1
COc1ccc(/C=C/c2nnc(NC(=O)CSc3ccccc3)s2)cc1
Cc1cc(C)c(C(=O)Cn2cnc3cc([N+](=O)[O-])ccc3c2=O)cc1C
O=C(NN=C1c2ccccc2-c2ccccc21)c1cccc(S(=O)(=O)N2CCOCC2)c1
O=c1cc(-c2ccccc2)[nH]c2[nH]n(-c3ccccc3)c(=O)c12
CC(C)c1nc2cc(C(=O)N3CCNC(=O)C3c3cccc(F)c3)ccc2o1 (stereo unspecified)
CCC(=O)N1CCN(c2ccc(Cl)cc2NC(=O)c2ccc(N3CCCC3)c([N+](=O)[O-])c2)CC1
COc1ccc(OC)c(/C=C/C(=O)N(C)CC(=O)Nc2ccc(C)cc2)c1
NC(=S)NN=C1c2cc(S(=O)(=O)N3CCOCC3)ccc2-c2ccc(S(=O)(=O)N3CCOCC3)cc21
CCOC(=O)c1c(-c2ccc(-c3ccccc3)cc2)csc1NC(=O)CCN1CCOCC1
O=S(=O)(c1ccc(Cl)cc1)N1CCOCC1
CCOC(=O)C(CC)Sc1ncnc2c1c(-c1ccccc1)cn2-c1ccc(OC)cc1 (stereo unspecified)
O=C1NC[C@@H](Cc2cccc3ccccc23)N(CCc2cc(C(F)(F)F)cc(C(F)(F)F)c2)C1=O
CC1(C)CC(=O)c2cc(C(=O)NC3CCSC3=O)c(=O)n(-c3ccccc3)c2C1 (stereo unspecified)
COc1ccc(/C=C/c2nnc(NC(C)=O)s2)cc1
COCCSc1nc(N)c2c3c(sc2n1)CN(C)CC3
OC[C@H]1NC[C@@H](O)[C@@H](O)[C@@H]1O
O=C(Nc1cc(S(=O)(=O)N2CCOCC2)ccc1N1CCCC1)c1cc(=O)[nH]c2ccccc12
CC/C(=N\NC(=O)c1c(C)nc2ccccn12)c1ccc(Cl)cc1
O=C(O)Cc1sc(-c2cc3ccccc3oc2=O)nc1-c1ccc(Br)cc1
CCc1sc(-c2cc3ccc(O)cc3oc2=O)nc1-c1ccccc1
CCc1sc(-c2cc3cc(Cl)ccc3oc2=O)nc1-c1ccccc1
O=C(O)c1cc2c(ccc3ccccc32)o1
CC(=O)Nc1ccc(S(=O)(=O)/N=C2/NC(=O)/C(=C\c3ccco3)S2)cc1
COc1ccccc1NCC(=O)n1nc(C)cc1C
OCCN1CC(O)C(O)C(O)C1CO (stereo unspecified)
COc1cccc(NC(=S)NCc2ccc3c(c2)cc(C)n3C)c1
Cc1nc(SCC(=O)N2CCN(c3ccccc3)CC2)c2oc3ccccc3c2n1
